Screening results as filed in PubChem BioAssay.
Tau fibril FP – qHTS for Inhibitors of Tau Fibril Formation, Fluorescence Polarization | 0.39% of 280,000 active | AID 1468, 2008 | Potency, µM (series often up to 57.7 µM), most hits filed as inhibitors | Microtubule-associated protein tau (Homo sapiens), P10636 | K18 P301L tau heparin fibrillization, Alexa594 FP, 6 h; note: nearly all actives have a fitted effect of over 55% in size
Target sequence (P10636 561-689 P618L limits assumed): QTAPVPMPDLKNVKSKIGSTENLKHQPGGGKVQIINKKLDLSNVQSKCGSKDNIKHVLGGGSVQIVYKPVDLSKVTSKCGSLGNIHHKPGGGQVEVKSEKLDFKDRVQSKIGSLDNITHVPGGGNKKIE
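K18 P301L tau (15 uM unlabeled/0.24 uM Alexa 594-labeled, final) + compound + heparin 20 uM final; 100 mM NaOAc pH 7; 6 hr 37 C; ThT 30 uM final added, 1 hr RT; FP ex 555/em 632 nm.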
TexasRed fluor – Total Fluorescence Counterscreen for Inhibitors of the Interaction of Thyroid Hormone Receptor and Steroid Receptor Coregulator 2 | TRb/SRC2 Texas Red total fluorescence interference | Potency, µM (top dose mostly 106 µM) | 0.29% of 280,000 active; active = well fitted curve in either direction with a large enough effect; inconclusive = small, poorly fitted or top-dose-only effect
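Human TRb ligand-binding domain at 0.6 uM with 20 nM Texas Red SRC2 peptide in Tris buffer containing 1 uM T3 and 5% DMSO, incubated with compound 5 h at ambient temperature. Total fluorescence (555/632 nm) calculated as parallel + 2 × perpendicular.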
RGS12 GoLoco inh – qHTS Assay for Inhibitors of RGS12 GoLoco Motif Activity (Red Fluorophore); Potency, µM (highest dose often 61.6 µM), most hits filed as inhibitors; AID 880, 2007; 0.44% of 230,000 active; Gai1:RGS12 GoLoco peptide FP, rhodamine, 10 min; Guanine nucleotide-binding protein G(i) subunit alpha-1 (Homo sapiens), P63096; active = well fitted inhibition curve with a large enough effect, not every such curve was filed as active; inactive = no such curve, though single readings can be large or run the other way; note: nearly all actives have a fitted effect of over 30% in size
Tau fluor cs – Counterscreen qHTS for Inhibitors of Tau Fibril Formation, Fluorescence Polarization; tau K18 P301L Alexa594 fluorescence, heparin fibrillization; Potency, µM (series often up to 57.7 µM); 0.93% of 280,000 active; AID 1463, 2008; note: nearly all actives have a fitted effect of over 55% in size
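Human K18 P301L tau (15 uM unlabeled plus 0.24 uM Alexa 594-labeled, final) in 100 mM sodium acetate pH 7 was mixed with compound and 20 uM heparin and incubated 6 hr at 37 C.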
Tau ThT inhib – qHTS for Inhibitors of Tau Fibril Formation, Thioflavin T Binding. Microtubule-associated protein tau (Homo sapiens), P10636. recombinant tau K18 P301L, heparin-induced fibrillization, ThT fluorescence. Potency, µM (series often up to 57.4 µM), most hits filed as inhibitors. 2.1% of 270,000 active. AID 1460, 2008; note: nearly all actives have a fitted effect of over 55% in size
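Fibril formation assay: tau K18 P301L at 15 uM with trace Alexa 594 label, heparin inducer 20 uM, pH 7 sodium acetate buffer, 37 C for 6 hr; endpoint ThT signal.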
TRb SRC2 PPI – qHTS for Inhibitors of the Interaction of Thyroid Hormone Receptor and Steroid Receptor Coregulator 2; Thyroid hormone receptor beta (Homo sapiens), P10828; TRbeta-SRC2 peptide binding, fluorescence polarization; receptor liganded with 1 µM T3; Potency, µM (titrated, usually from 106 µM), actives largely listed as inhibitors; 0.065% of 280,000 active; AID 1469, 2008; note: nearly all actives have a fitted effect of over 50% in size
Target sequence (P10828 whole entry, looked up): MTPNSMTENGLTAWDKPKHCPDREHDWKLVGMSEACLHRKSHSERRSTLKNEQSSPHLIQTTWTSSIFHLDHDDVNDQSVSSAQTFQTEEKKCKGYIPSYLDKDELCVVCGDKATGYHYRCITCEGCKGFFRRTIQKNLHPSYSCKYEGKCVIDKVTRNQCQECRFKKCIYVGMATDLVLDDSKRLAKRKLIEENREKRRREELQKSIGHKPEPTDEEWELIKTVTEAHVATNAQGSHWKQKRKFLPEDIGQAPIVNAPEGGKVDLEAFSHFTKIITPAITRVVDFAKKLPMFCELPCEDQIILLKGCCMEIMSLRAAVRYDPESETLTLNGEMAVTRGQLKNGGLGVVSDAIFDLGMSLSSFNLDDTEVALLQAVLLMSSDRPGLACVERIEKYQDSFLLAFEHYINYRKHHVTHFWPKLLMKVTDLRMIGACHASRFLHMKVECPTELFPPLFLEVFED
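Assay buffer: 20 mM Tris-HCl, 100 mM NaCl, 10% glycerol, 1 mM EDTA, 0.01% NP-40, 1 mM DTT, 1 uM T3, 5% DMSO; TRb LBD 0.6 uM, Texas Red SRC2 20 nM; FP after 5 hr.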
Numbers stand for hits; 0 = inactive; ? = inconclusive; - = no result given; [ ] = dose if it differs, or a comment. In the library only some 3.2% were active in any assay of this set; here they are far more common. Unless noted, calls come from the whole dose curve; as a rule, active = well fitted curve in the direction sought with a large enough effect; inconclusive = small, poorly fitted or top-dose-only effect, or another doubt; inactive = no such curve, though single readings can be large; an effect the other way counts as inactive or inconclusive.

SMILES	Tau fibril FP	TexasRed fluor	RGS12 GoLoco inh	Tau fluor cs	Tau ThT inhib	TRb SRC2 PPI
COc1ccc2c(c1)-c1nc(/N=C/c3ccc(O)cc3)sc1CC2	?	0	0	?	28µM	0
C[C@@H]1CC[C@@]2(OC1)OC1CC3C4CC=C5CC(O)CCC5(C)C4CCC3(C)C1[C@@H]2C (stereo partly specified)	?	0	0	0	0	0
CN(C)c1ccc(/C=C/C(=O)c2cc(Cl)ccc2O)cc1	0	0	0	?	4µM	0
CC1Cc2ccccc2N1S(=O)(=O)c1nnc(NC(=O)c2ccccc2)s1 (stereo unspecified)	0	0	-	0	?	0
COc1ccc(CNc2ncnc3c2[nH]c2cc(OC)c(OC)cc23)cc1	?	0	0	10µM[quencher]	?	0
c1ccc(OCCOc2ccccc2)cc1	-	0	-	-	-	0
Cc1cccc(OCCn2cc(/C=N/NC(=O)c3ccncc3)c3ccccc32)c1	0	0	0	16µM[quencher]	?	0
CCCCC[C@H](O)/C=C/C=C/C/C=C\CCCC(=O)O	0	0	0	0	0	0
CN(C)S(=O)(=O)c1cc(NC(=O)CSc2ncc(C(F)(F)F)cc2Cl)ccc1Cl	28µM	0	0	?	0	0
CC(C)(C)c1cc(-c2nc(N)nc(N)n2)cc(C(C)(C)C)c1	28µM	0	0	0	?	0
COCCNc1oc(-c2ccc(COc3ccc(OC)cc3)o2)nc1C#N	0	?	-	?	0	0
O=S(=O)(O)CCS	?	0	0	0	22µM	0
Cc1ccc2c(=O)c3cccc(CC(=O)O)c3oc2c1C	-	0	-	-	-	0
Cc1nc(Nc2ccccc2)sc1-c1ccccc1	0	0	-	7.9µM[quencher]	?	0
O=S(=O)(Nc1ccc(C(F)(F)F)cc1)c1ccc2c(c1)OCCO2	?	0	-	?	0	0
C/C(=N/NC(=O)c1cc(O)c(O)c(O)c1)c1ccc([N+](=O)[O-])cc1	0	0	0	?	3.55µM	0
COc1ccc(NC(=O)CN(C)S(=O)(=O)c2ccc3[nH]c4c(c3c2)CCCC4)cc1OC	0	0	-	?	0	0
CC(C)(C)[C@H](O)[C@H](Cc1ccc(Cl)cc1)n1cncn1	-	0	-	-	-	0
CCOC(=O)c1sc(N/N=C/c2cccc(C)c2)nc1C	?	0	0	8.9µM[quencher]	?	0
C=CCC(C)(O)c1cccs1 (stereo unspecified)	0	0	0	0	0	0
COC(=O)C1=C(C(=O)OC)SC(=C2C(=S)C(C)(C)N(C(=O)C3CC3)c3ccccc32)S1	?	0	0	?	2.5µM	0
CC(=O)c1ccc(N2CCN(S(=O)(=O)c3ccc4[nH]c5c(c4c3)CCCCC5)CC2)cc1	0	0	-	?	0	0
O=[N+]([O-])c1c(Nc2ccccn2)cc(Cl)c2nonc12	?	0	0	?	-	0
Cc1cccc(OCC(=O)N/N=C\c2cn(C)c3ccccc23)c1	0[2.34 µM]	0	0	0	0	0
NC(=O)C1CCN(C2=C(NS(=O)(=O)c3ccccc3)C(=O)c3ccccc3C2=O)CC1	0	0	0	0	?	0
SMILES	Tau fibril FP	TexasRed fluor	RGS12 GoLoco inh	Tau fluor cs	Tau ThT inhib	TRb SRC2 PPI
CS(C)=O	-	0[1.3e+05 µM]	-	-	-	0[1.3e+05 µM]
O=C(COc1ccc(/C=N/NS(=O)(=O)c2ccccc2)cc1)Nc1cccc(Cl)c1	0	0	-	16µM[quencher]	?	0
C=CCn1c(=O)n(C2OC(CO)C(O)C2O)c2nc(N)[nH]c(=O)c21 (stereo unspecified)	-	0	-	-	-	0
NNS(=O)(=O)c1ccc(Oc2ccc(S(=O)(=O)NN)cc2)cc1	-	0	-	-	-	0
Cc1cc(=O)oc2c(CN3CCC(C)CC3)c(O)c(Cl)cc12	0	0	22µM	0	0	0
COc1cc2c3cc1Oc1c(OC)c(OC)cc4c1[C@@H](Cc1ccc(OC(=O)c5ccc([N+](=O)[O-])cc5)c(c1)Oc1ccc(cc1)C[C@@H]3N(C)CC2)N(C)CC4	-	0	-	-	-	0
O=C1C[C@@H](O)[C@@H](O)[C@H]2[C@@H]3C(=O)N(c4cccc(Oc5ccccc5)c4)C(=O)[C@@H]3CC[C@H]12	0[11.6 µM]	?	-	0[11.6 µM]	0[11.5 µM]	0[11.2 µM]
CC(=O)CSc1nc2cc3c(cc2cc1C#N)OCCO3	0	0	0	?	1.6µM	0
COc1ccc2c(c1-c1c3c(cc(Br)c1OC)CCCC3)CCCC2	0	0	0	0	0	0
CCCCOc1ccc(-c2c(C#N)c(N)nc(SCC(N)=O)c2C#N)cc1	22µM	0	0	?	0	0
COc1cc(/C=N/n2cc(-c3ccccc3)[nH]c2=S)cc(OC)c1O	0	0	0	?	20µM	0
COc1ccc(NC(=S)Nc2ccc(C)c(S(=O)(=O)N3CCCCC3)c2)cc1	?	0	0	32µM[quencher]	0	0
CO[C@H]1COC(=O)[C@H](C)NC(=O)[C@@H](C)COC(=O)[C@H]2CCCN2C(=O)C/C=C\[C@H]1C	0[11.6 µM]	0[11.2 µM]	-	0[11.6 µM]	0[11.5 µM]	0[11.2 µM]
Nc1c(C(=O)Nc2ccccc2)sc2ncc([N+](=O)[O-])cc12	0	0	0	0	?	0
C/C=C(\C=C\[C@@H](C)C/C=C/CC/C=C/C=C\C[C@@H](OC)/C(C)=C\C=C(C)C)CC(=O)O	-	?	-	-	-	0
O=C(NCc1ccc2[nH]c3c(c2c1)CCCC3)c1ccc(S(=O)(=O)N2CCOCC2)cc1	0	0	0	?	0	0
CCc1c2c(nc3ccc4c(c13)OCCO4)-c1nc3ccccc3c(=O)n1C2	-	0	-	-	-	0
CCC(=O)Nc1nc(C)c(-c2csc(Nc3ccccn3)n2)s1	?	0	0	?	14µM	0
CC1=NN(C(N)=S)C(=O)C1N=Nc1ccc(O)cc1 (stereo unspecified)	0	0	0	0	12.6µM	0
O=C(/C=C/c1cccnc1)c1cc(F)ccc1O	0	0	0	0	0	0
COc1ccc(-c2[nH]c(-c3ccccc3)nc2SCC(=O)NC2CCCC2)cc1	?	0	0	25µM[quencher]	?	0
